According to PubChem BioAssay (Tox21):
A number with no mark means an inactive call. Active and inactive are the calls of the source. Calls come from the whole dose curve; as a rule, active = well fitted curve in the direction sought with a large enough effect in the repeat runs; inconclusive = weak or mixed curves; inactive = flat fitted curve, though single readings scatter.

Assay: qHTS assay to test for compound auto fluorescence at 460 nm (blue) in HEK293 cell free culture (AID 720681)
Conditions: cell-free medium, autofluorescence 405/460 nm (blue); series mostly up to 91.3 µM; fluorescence, % of fluorescent control: at the top concentration
Source text: U.S. Tox21 Program National Center for Advancing Translational Sciences [NCATS] NIH Chemical Genomics Center [NCGC] U.S. Environmental Protection Agency [EPA] National Institutes of Environmental Health Sciences [NIEHS] National Toxicology Program [NTP] U.S. Food and Drug Administration [FDA] Tox21 Assay Overview: Compound auto fluorescence often interferes with screening of the compound library against various biological targets and signaling pathways. Some of these compounds may have fluorophoric properties. Such properties may interfere with the assay outputs resulting in false positives and/or negatives. To decrease such complications and ensure the compound activities are relevant in terms of biological response, the Tox21 10K compound library was screened for auto fluorescence. From the fluorophores used as reporter signals in our screening assays, the auto fluorescence equivalencies of compounds against three fluorophores have been evaluated: Triamterene, Fluorescein and Rose Bengal sodium for blue, green and red fluorescence, respectively. The fluorescence intensities were measured using Excitation/Emission wavelengths at 405/460nm, 485/535nm and 540/590nm for blue, green and red labels, respectively. This assay includes the blue fluorescence data.
Tox21 Assay Protocol Summary: 5 uL of culture medium (DMEM containing 10% FBS) per well was dispensed into black wall/clear bottom 1536-well plates using a Multidrop Combi Dispenser (ThermoFisher Scientific, Waltham, MA). After 23 nL compound or DMSO vehicle was transferred into assay plate by a pintool work station (Kalypsys, San Diego, CA), fluorescence intensities in the assay plates were measured by an Envision (PerkinElmer, Shelton, CT) plate reader using three labels for measuring blue, green and red fluorescence at […] 460, 535 and 590nm respectively.
% is set by controls: 0 for no effect and ±100 for the full control effect.

Row | SMILES | fluorescence, % of fluorescent control | outcome
1 | C=CCC1([C@H](C)CCC)C(=O)NC(=O)NC1=O | 0.0027% | –
2 | CC(=O)C(C)(C)C | -0.244% [at 95.7 µM] | –
3 | NC(=O)CI | 0.145% | –
4 | C#CCOC(C(=O)OCCN(C)C)(c1ccccc1)c1ccccc1 | -0.117% [at 46 µM] | –
5 | O=S(=O)(O)C(F)(F)C(F)(F)C(F)(F)C(F)(F)F | 0.292% | –
6 | CC(C)(C)C(O)C(Oc1ccc(Cl)cc1)n1cncn1 (stereo not given) | 0.186% | –
7 | CCCC(Cn1cncn1)c1ccc(Cl)cc1Cl (stereo not given) | -0.0159% | –
8 | ClP(Cl)(Cl)(Cl)Cl | 0.0086% | –
9 | CN(C)c1ccc(N(C)C)cc1 | -0.143% | –
10 | O=C1c2ccccc2C(=O)C1C(=O)C(c1ccccc1)c1ccccc1 | 0.895% [at 46 µM] | –
11 | CO/N=C(/C(=O)OC)c1ccccc1COc1ccccc1C | -0.0479% | –
12 | Brc1ccc(Oc2ccccc2)cc1 | – | inactive
13 | CCBr | 0.0338% [at 95.7 µM] | –
14 | OCCCBr | -0.378% | –
15 | ClCc1ccccc1 | 0.0131% | –
16 | COP(=S)(OC)Oc1ccc([N+](=O)[O-])cc1Cl | -0.527% | –
17 | N#Cc1ccc(Cl)cc1 | -0.149% | –
18 | Cc1ccccc1C(=O)Nc1cccc(OC(C)C)c1 | 0.0294% | –
19 | IC(I)=C(I)I | -0.0243% | –
20 | CN1[C@@H]2CC[C@H]1CC(OC(=O)c1cc(Cl)cc(Cl)c1)C2 (stereo not given in full) | 0.0114% [at 46 µM] | –

Row | SMILES | fluorescence, % of fluorescent control | outcome
21 | O=C1CN=C(c2ccccc2)c2cc(Cl)ccc2N1CC1CC1 | – | inactive
22 | C=C(C#N)CCC#N | -0.0035% | –
23 | N#CCc1ccccc1 | -0.0356% [at 95.7 µM] | –
24 | O=[N+]([O-])c1ccc(F)c([N+](=O)[O-])c1 | – | inactive
25 | C[C@@H]1CC[C@H]2[C@@H](C)C(=O)O[C@@H]3O[C@@]4(C)CC[C@@H]1[C@]32OO4 | 0.131% [at 46 µM] | –
26 | NS(=O)(=O)C(F)(F)C(F)(F)C(F)(F)C(F)(F)C(F)(F)C(F)(F)C(F)(F)C(F)(F)F | 0.0222% | –
27 | NC(=O)C(Cl)(Cl)Cl | 0.0282% | –
28 | O=C(CBr)OCc1ccccc1 | 0.143% | –
29 | O=C(CBr)c1ccccc1 | 0.618% | –
30 | Cc1ccccc1CCl | -0.0046% | –
31 | COc1nn(C(=O)NS(=O)(=O)c2ccccc2OC(F)(F)F)c(=O)n1C | -0.0005% | –
32 | CCCCOC(=O)c1ccccc1C(=O)OCc1ccccc1 | – | inactive
33 | O=C(CCl)c1ccc(Cl)cc1Cl | – | inactive
34 | CN(N=O)c1ccc([N+](=O)[O-])cc1 | -0.216% | –
35 | COc1cc(CC(C)N)cc2c1OCO2 (stereo not given) | -0.135% [at 95.7 µM] | –
36 | O=S1(=O)OC(c2cc(Br)c(O)c(Br)c2)(c2cc(Br)c(O)c(Br)c2)c2ccccc21 | -0.47% | –
37 | Cl/C=C\C[N+]12CN3CN(CN(C3)C1)C2 | 4.55% | –
38 | CCCCN(N=O)C(=N)N[N+](=O)[O-] | 0.132% [at 95.7 µM] | –
39 | Clc1cc(C(Cl)(Cl)Cl)cnc1Cl | -0.133% | –
40 | O=C(Nc1ccccc1)Nc1cnns1 | -0.153% | –
